The values below come from PubChem BioAssay (NCATS).

Test [1] addresses Methanococcus maripaludis chaperonin (MmCpn) (UniProt Q6LX38). The test is described as follows: High-Throughput Screening for Modulators of Cytosolic Chaperonin Activity: MmCpn Primary Screen (AID 488978).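 Further: 50 nM MmCpn enzyme hydrolysing 30 µM ATP at 37 °C; 0% is about no effect.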 An outline of the steps:
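ADP formation read by HTRF Transcreener, 665/590 nm emission after 320 nm excitation. Enzyme: archaeal chaperonin at 50 nM final; substrate ATP 30 uM final; 10 min, 37C, after 5 min compound preincubation at RT.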

Test [2] has as its target Transient receptor potential cation channel subfamily V member 1 (Homo sapiens) (UniProt Q8NER1). The test is described as follows: HTS Assay for Compounds that Act as Enhancers of the Vanilloid Receptor 1 (AID 488979). Further: 0% is about no effect. A digest of the protocol:
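TRPV1 cells loaded with Fluo-8 calcium dye; compound added and Ca2+ signal (ex 480/em 520 nm) followed 3 min, then capsaicin at EC20 added and read 2 more min to detect enhancement.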

Test [3] has as its target Thyrotropin receptor (Homo sapiens) (UniProt P16473). The test can be described thus: qHTS Assay for Antagonists of the Thyroid Stimulating Hormone Receptor (AID 488980). Further: series mostly up to about 58 µM; 0% is about no effect. An outline of the steps: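 TSHR-HEK293 cells; 70 uM RO 20-1724 PDE inhibitor; compound + EC80 TSH (4 nM final); anti-cAMP cryptate antibody/cAMP-d2 in lysis buffer, 30 min RT; HTRF 665/620 nm read.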
(In general: Quantitative high-throughput screening tests each substance at several concentrations.)

The target in test [4] is D(1A) dopamine receptor (Homo sapiens) (UniProt P21728). The test is described as follows: HTS Assay for Allosteric Agonists of the Human D1 Dopamine Receptor: Primary Screen for Agonists (AID 488981). Further: 0% is about no effect. An outline of the steps: (§1)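 Tetracycline-induced HEK293 Trex D1 cells with forced coupling to calcium, loaded with no-wash calcium dye; kinetic fluorescence read 180 s after compound addition for agonism, then a further 180 s after an EC20 dopamine challenge for potentiation.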

For test [5] the target is unchanged. The test is described as follows: HTS Assay for Allosteric Agonists of the Human D1 Dopamine Receptor: Primary Screen for Potentiators (AID 488982). Further: 0% is about no effect. A digest of the protocol: as §1
In test [6] the target is ATP-dependent 6-phosphofructokinase (Trypanosoma brucei brucei) (UniProt O15648). The test can be described thus: qHTS Assay to Find Inhibitors of T. brucei phosphofructokinase: hit validation (AID 492961). Further: series mostly up to about 51 µM; on the % scale 0 is the no-effect control and ±100 the full control effect. An outline of the steps: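 Luminescence from ADP-Glo reports ADP generated as T. brucei PFK (1.25 nM) phosphorylates 0.5 mM fructose-6-phosphate using 0.1 mM ATP. Reactions ran 45 min at room temperature, pH 8.0.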

Test [7] in a line: Validation screen for small molecules that induce genotoxicity in human embryonic kidney (HEK293T) cells expressing luciferase-tagged ELG1 (AID 493106). Further: potency means the concentration at half of the fitted maximal effect. An outline of the steps:
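ELG1-luciferase reporter readout (ONE-Glo, 30 min, room temperature) after 16 hr compound treatment at 37 °C of HEK293T cells at 2,000 per well. Rising luminescence flags genotoxic stress.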

Test [8] concerns the target ATPase family AAA domain-containing protein 5 (Homo sapiens) (UniProt Q96QE3). The test can be described thus: Validation screen for small molecules that inhibit ELG1-dependent DNA repair in human embryonic kidney (HEK293T) cells expressing luciferase-tagged ELG1 (AID 493107).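 Further: series mostly up to about 46 µM; on the % scale 0 is the no-effect control and ±100 the full control effect; inhibitors lower the ELG1-luciferase luminescence signal; nearly all actives have a fitted effect of over 70% in size.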 A digest of the protocol:
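Luciferase read-out, ONE-Glo, 30 min at room temperature, follows 16 h co-exposure at 37 C of compound and the DNA-damaging agent 5-fluorouridine. Cells: HEK293T with ELG1-luciferase fusion, 2,000 per well, DMSO as vehicle.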

Test [9] addresses Thyrotropin-releasing hormone receptor (Homo sapiens) (UniProt P34981). The test can be described thus: qHTS for Small Molecule Agonists and Allosteric Enhancers of Human TRH Receptor: Validation Screen for Agonists (AID 493127;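 active means calcium activation more than 3 SD above the typical response in the agonist read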;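 further: intracellular calcium rise by fluo-8 fluorescence before TRH EC20 addition; 0% is about no effect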). The settings on record: TRH receptor agonist cell assay; at 2 µM; stronger effect = higher value. A digest of the protocol:
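Compound-evoked intracellular calcium release in fluo-8-loaded TRHR cells, read kinetically on FDSS (Ex 480/Em 530, 1 s/cycle) after 23 nL pintool transfer. Agonist phase preceded 10 nM TRH EC20 addition.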

Test [10] is described as follows: qHTS for Inhibitors of Cell Surface uPA Generation: Validation Assay (AID 493164).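 Further: RAW 264.7 macrophage cells exposed to compound for 18 h; 0% is about no effect.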 A digest of the protocol: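 ATP-Lite luminescence read-out: ATP remains high when uPA activity-dependent LF translocation into the cytoplasm is blocked. RAW 264.7 cells, 18 h compound exposure at 37 C; 7-point titration, 2.45 nM to 38.3 uM final.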
Test [11] has as its target Galactokinase (Homo sapiens) (UniProt P51570). The test is described as follows: qHTS Validation Assay for Inhibitors of Human Galactokinase (GALK) (AID 493189). Further: 0% is about no effect. An outline of the steps:
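Luminescence from leftover ATP (Kinase-Glo Plus, 10 min) served as read-out after a 1 h room-temperature reaction of 5 nM GALK, 100 uM galactose and 35 uM ATP at pH8.0.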

Test [12] can be described thus: Validation screen for small molecules that induce DNA re-replication in SW480 colon adenocarcinoma cells (AID 504364). Further: 0% is about no effect. An outline of the steps:
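Image-based DNA content read-out: Hoechst stain 40 min, total nuclear fluorescence intensity (ex 405 nm, em 500-530 nm) after 48 h compound exposure of 250 SW480 cells/well at 37 C, 5% CO2, versus DMSO vehicle.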

Test [13] has as its target Peptidyl-prolyl cis-trans isomerase NIMA-interacting 1 (Homo sapiens) (UniProt Q13526). The test can be described thus: qHTS Validation Assay to Find Inhibitors of Pin1 (AID 504536; active means well fitted inhibition curve with a large enough effect in the polarisation, with a control signal flat, not every such curve was filed as active; the % refers to the polarisation;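 further: 0% = full Pin1 enzyme wells and -100% = no-enzyme wells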). An outline of the steps:
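Fluorescence polarization competition: compounds (titration) displace HiFluor-488-labeled Pin1-1b peptide from Pin1 (0.3 uM final) in pH 7.5 HEPES buffer with DTT, 10 min at room temperature; %Activity normalized to no-enzyme wells, curves fitted.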

Test [14] addresses Phosphoglycerate kinase, glycosomal (Trypanosoma brucei brucei) (UniProt P07378). The test can be described thus: qHTS Validation Assay to Find Inhibitors of Phosphoglycerate Kinase (AID 504547).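 Further: control wells lack PGK and mark full inhibition.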 A digest of the protocol: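 Compounds are pinned into the substrate/PGK mixture, and GAPDH (100nM final) is added to start the reaction by producing 1,3-BPG. After 60 minutes at room temperature, Kinase-Glo Plus is added and luminescence is measured 10 minutes later.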

Test [15] addresses phosphoglycerate mutase (Leishmania major) (UniProt Q4Q090). The test is described as follows: qHTS Validation Assay to Find Inhibitors of Phosphoglycerate Mutase (AID 504548). Further: series mostly up to about 58 µM; on the % scale 0 is the no-effect control and ±100 the full control effect. The settings on record: Potency: inhibition qHTS. An outline of the steps:
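Lm PGAM 1.25nM final; 100 mM TEA pH 7.6, 5 mM MgCl2, 0.01% Tween-20; 45 min RT; Kinase-GloPlus, 10 min; end-point luminescence. Enzyme-free wells as negative controls.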

Test [16] addresses Ubiquitin carboxyl-terminal hydrolase 1 (Homo sapiens) (UniProt O94782). The test can be described thus: Inhibitors of USP1/UAF1: Pilot qHTS (AID 504865). Further: nearly all actives have a fitted effect of over 35% in size. Further: potency means the concentration at half of the fitted maximal effect. A digest of the protocol:
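1nM USP1/UAF1 + cpd, 15 min RT; start w/ Ub-Rho 150nM final; kinetic FL 480/540 nm, 6 reads q60 s. Buffer 50mM HEPES pH 7.8, 0.5mM EDTA, 1mM TCEP, 0.01% Tween-20, 0.1 mg/ml BSA.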

Test [17] concerns the target D(1A) dopamine receptor (Homo sapiens) (UniProt P21728). The test is described as follows: HTS Assay for Allosteric Agonists of the Human D1 Dopamine Receptor: Primary Screen for Antagonists (AID 488983).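 Further: calcium flux response to an EC80 dopamine challenge measured with no-wash dye; nearly all actives have a fitted effect of over 65% in size.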 Further: potency means the concentration at half of the fitted maximal effect. An outline of the steps:
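Calcium-flux read-out in inducible HEK293 T-REx cells expressing D1, dye-loaded 30–90 min at room temperature. Kinetic reads: 180 s after compound (agonist phase), then 180 s after an EC80 dopamine challenge.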

Test [18] can be described thus: Nrf2 qHTS screen for inhibitors: Validation (AID 493153; active means well fitted inhibition curve with a large enough effect in the main read-out, with a control signal flat, not every such curve was filed as active). The settings on record: Potency: luciferase luminescence; viability change: measured here: cytotoxicity max response. A digest of the protocol: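 Concentration-response on A549 ARE_Fluc reporter cells exposed 18-24 h at 37 C, 5% CO2. Cytotoxicity read first by CellTiter-Fluor fluorescence (Ex 405/Em 525), then Nrf2 inhibition by BugLite luminescence after 15 min.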

Test [19] is described as follows: qHTS for Inhibitors of ATXN expression: Validation of Cytotoxic Assay (AID 588349). Further: on the % scale 0 is the no-effect control and ±100 the full control effect. An outline of the steps:
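Cytotoxicity counter-screen: ATP-based luminescent viability (CellTiter Glo) after 72 hr exposure of HEK293 cells to a compound titration at 37 degrees C.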

Inconclusive results are not listed. The source made the active and inactive calls. Unless noted, the call rests on the fitted dose curve; in most records, active means well fitted curve in the direction sought with a large enough effect; inconclusive means small, poorly fitted or top-dose-only effect, or another doubt; inactive means no such curve, though single readings can be large; an effect the other way counts as inactive or inconclusive.

Ubiquitin carboxyl-terminal hydrolase 1 (Homo sapiens), sequence (O94782 whole entry, looked up): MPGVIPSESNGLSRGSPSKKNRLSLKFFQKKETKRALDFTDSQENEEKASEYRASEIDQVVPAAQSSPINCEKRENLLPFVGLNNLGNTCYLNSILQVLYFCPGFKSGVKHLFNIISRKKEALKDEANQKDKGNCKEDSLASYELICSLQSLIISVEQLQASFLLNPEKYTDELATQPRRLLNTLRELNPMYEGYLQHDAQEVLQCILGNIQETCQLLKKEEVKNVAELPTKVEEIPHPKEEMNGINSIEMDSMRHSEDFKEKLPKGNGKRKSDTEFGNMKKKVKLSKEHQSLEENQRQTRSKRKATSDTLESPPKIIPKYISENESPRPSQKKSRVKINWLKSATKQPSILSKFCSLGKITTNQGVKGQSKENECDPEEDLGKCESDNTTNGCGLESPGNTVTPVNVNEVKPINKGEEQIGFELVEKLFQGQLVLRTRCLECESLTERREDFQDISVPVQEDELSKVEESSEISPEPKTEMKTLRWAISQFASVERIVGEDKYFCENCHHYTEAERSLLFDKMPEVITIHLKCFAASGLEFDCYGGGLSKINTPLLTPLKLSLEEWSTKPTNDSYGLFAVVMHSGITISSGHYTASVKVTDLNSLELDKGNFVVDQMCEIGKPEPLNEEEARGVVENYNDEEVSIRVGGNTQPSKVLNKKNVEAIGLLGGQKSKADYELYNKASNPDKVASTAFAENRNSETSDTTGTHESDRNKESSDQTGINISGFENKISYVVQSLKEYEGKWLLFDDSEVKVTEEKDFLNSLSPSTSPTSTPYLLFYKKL
Thyrotropin receptor (Homo sapiens), sequence (P16473 whole entry, looked up): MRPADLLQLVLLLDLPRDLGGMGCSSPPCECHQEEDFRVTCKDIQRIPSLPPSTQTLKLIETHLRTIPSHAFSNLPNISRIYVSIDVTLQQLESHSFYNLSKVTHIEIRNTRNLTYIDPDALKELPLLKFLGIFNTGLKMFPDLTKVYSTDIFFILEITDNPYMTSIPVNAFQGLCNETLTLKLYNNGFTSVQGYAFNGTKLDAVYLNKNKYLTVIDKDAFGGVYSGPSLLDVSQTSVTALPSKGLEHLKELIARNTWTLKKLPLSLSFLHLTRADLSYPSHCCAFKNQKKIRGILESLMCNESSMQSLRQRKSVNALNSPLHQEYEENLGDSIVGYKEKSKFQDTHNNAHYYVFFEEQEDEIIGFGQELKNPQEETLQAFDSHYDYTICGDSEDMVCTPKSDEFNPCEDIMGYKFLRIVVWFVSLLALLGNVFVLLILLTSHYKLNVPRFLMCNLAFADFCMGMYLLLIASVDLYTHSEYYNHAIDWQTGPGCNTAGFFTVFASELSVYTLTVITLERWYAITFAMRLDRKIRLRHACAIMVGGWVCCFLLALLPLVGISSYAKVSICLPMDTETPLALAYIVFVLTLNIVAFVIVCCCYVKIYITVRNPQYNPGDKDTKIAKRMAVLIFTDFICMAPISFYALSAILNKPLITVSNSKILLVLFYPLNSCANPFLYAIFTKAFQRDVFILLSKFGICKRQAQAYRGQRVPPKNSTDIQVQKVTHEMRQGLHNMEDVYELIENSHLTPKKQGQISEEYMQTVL
Thyrotropin-releasing hormone receptor (Homo sapiens), sequence (P34981 whole entry, looked up): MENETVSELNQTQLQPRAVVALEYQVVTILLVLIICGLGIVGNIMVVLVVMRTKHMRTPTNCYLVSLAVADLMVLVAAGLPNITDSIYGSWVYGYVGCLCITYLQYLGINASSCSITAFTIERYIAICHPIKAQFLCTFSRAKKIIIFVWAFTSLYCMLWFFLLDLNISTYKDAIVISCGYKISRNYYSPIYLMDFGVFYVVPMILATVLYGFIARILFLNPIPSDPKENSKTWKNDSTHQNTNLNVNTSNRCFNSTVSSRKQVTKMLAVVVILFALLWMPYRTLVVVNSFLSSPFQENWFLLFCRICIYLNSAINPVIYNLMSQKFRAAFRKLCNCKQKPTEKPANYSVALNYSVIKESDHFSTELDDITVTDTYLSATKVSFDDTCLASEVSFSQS
ATPase family AAA domain-containing protein 5 (Homo sapiens), sequence (Q96QE3 whole entry, looked up, the tested form may be a part): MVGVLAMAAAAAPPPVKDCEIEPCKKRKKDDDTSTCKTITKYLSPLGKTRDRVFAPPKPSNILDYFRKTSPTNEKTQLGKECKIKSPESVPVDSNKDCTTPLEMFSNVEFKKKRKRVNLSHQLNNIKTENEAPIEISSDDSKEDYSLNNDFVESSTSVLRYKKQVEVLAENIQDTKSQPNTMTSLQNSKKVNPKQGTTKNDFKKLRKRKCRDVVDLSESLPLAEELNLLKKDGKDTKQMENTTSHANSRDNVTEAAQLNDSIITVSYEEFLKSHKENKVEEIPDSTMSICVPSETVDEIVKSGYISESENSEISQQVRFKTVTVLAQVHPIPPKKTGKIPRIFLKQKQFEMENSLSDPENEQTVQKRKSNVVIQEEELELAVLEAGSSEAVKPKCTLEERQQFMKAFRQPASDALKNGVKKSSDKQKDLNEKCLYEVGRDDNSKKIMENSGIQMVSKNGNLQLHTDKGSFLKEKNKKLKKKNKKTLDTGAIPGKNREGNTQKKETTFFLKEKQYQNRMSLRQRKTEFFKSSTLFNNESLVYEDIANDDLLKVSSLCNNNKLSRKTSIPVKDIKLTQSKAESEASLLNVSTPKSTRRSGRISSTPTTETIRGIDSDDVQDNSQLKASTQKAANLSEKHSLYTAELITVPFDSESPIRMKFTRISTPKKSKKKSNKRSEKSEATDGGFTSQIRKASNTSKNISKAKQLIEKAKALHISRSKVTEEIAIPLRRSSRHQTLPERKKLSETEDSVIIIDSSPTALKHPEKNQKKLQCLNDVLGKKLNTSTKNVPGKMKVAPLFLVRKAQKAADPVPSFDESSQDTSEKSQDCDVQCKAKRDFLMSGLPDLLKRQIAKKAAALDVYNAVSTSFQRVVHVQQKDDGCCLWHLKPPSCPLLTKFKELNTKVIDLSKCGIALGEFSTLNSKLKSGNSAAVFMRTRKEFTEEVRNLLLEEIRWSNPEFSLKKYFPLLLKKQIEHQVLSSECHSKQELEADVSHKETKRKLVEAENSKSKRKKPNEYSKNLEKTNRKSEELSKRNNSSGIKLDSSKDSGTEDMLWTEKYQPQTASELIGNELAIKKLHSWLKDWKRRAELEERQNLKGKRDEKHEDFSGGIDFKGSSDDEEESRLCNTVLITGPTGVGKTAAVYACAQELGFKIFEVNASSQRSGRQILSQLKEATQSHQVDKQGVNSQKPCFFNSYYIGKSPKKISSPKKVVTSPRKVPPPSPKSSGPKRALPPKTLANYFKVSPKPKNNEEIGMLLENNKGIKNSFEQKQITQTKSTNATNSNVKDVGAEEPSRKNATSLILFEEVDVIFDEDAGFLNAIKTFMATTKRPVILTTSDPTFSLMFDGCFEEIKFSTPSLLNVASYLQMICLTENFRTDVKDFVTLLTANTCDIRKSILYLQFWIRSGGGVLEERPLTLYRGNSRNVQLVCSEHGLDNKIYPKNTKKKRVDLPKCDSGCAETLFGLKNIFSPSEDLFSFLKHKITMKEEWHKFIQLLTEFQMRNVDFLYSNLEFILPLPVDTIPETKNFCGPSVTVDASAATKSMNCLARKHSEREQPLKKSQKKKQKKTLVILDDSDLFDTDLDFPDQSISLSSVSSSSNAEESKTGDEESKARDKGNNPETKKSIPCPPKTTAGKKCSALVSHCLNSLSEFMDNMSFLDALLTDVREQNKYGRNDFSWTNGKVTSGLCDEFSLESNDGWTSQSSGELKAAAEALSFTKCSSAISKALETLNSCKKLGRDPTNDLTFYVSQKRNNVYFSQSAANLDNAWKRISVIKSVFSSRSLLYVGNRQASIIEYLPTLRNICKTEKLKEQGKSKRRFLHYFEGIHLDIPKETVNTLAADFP
Transient receptor potential cation channel subfamily V member 1 (Homo sapiens), sequence (Q8NER1 whole entry, looked up): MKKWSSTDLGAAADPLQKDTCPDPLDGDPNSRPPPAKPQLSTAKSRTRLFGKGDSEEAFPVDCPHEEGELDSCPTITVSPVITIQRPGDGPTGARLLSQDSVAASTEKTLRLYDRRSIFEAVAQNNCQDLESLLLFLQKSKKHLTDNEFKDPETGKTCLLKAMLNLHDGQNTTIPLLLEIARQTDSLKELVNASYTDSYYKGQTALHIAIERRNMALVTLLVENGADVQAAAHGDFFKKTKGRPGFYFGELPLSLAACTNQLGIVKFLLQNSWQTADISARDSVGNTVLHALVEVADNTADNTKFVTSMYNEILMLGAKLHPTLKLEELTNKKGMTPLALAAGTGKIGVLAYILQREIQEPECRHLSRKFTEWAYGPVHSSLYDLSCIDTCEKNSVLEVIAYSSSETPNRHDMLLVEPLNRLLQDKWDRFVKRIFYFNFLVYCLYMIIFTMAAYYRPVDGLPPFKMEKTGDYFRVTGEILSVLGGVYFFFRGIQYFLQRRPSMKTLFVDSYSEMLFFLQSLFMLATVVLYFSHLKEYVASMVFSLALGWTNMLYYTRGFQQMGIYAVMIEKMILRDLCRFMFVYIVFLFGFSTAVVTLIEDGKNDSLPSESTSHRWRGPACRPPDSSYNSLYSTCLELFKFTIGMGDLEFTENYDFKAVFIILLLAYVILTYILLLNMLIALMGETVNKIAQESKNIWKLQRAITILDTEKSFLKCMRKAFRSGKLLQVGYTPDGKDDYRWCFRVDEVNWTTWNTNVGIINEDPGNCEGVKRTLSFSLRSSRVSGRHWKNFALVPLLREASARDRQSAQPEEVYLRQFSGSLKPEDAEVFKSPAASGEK
Peptidyl-prolyl cis-trans isomerase NIMA-interacting 1 (Homo sapiens), sequence (Q13526 whole entry, looked up): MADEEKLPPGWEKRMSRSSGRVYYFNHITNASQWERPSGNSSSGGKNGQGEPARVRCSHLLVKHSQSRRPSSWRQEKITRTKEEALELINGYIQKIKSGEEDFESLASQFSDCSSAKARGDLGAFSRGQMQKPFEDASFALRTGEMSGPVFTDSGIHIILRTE

For the compound `CN1[C@@H](CC(=O)c2ccccc2)CCC[C@H]1C[C@H](O)c1ccccc1`, the compound was classed as inactive in [1], in test [2], in test [3], in test [6] and in test [10]. Further, the Potency result in [4], in test [5], in test [7], in test [8], in test [11] and in [12] was “inactive” in each case. Moreover, the Potency result in test [13], in test [14], in test [15] and in test [16] was “inactive” in each case. For the same compound, the activation in [9] was 0.5% (inactive).
As for `O=Nc1ccc2oc(=O)ccc2c1`, the outcome in test [1], in test [2] and in test [3] was inactive. In addition, the Potency entry in [4], in test [17], in test [7], in [8], in [18] and in test [11] was “inactive” in each case. For the same compound, the Potency result in test [13], in test [14] and in test [15] was “inactive” in each case. Moreover, in test [9], the activation was -0.5% (inactive). Besides, the viability change in test [18] is 1.8%.
Take `O=C(O)[C@@H]1C[C@@H](C(=O)O)N1`: the compound was called inactive in test [1], in test [2] and in [10]. Also, the Potency entry in [4], in [5], in test [17], in test [7], in test [18] and in test [11] was “inactive” throughout. Besides, the Potency result in [12], in test [14], in test [15], in [16] and in test [19] was “inactive” in each case. Moreover, the activation in [9] is 1.06% (inactive). For the same compound, the viability change in test [18] worked out at 2.33%.
Take `O=C(/C=C/c1ccc(O)cc1)c1ccc(O)cc1O`: the result in [1], in test [2], in test [3] and in [10] was inactive. Further, the Potency entry in test [5], in [17], in [18], in test [11], in [13] and in test [14] was “inactive” in each case. Besides, the values for the Potency in test [7] and in test [16] were 8.2 µM (active) and 79.4 µM (active), respectively. Also, in test [9], the activation was -5.19% (inactive). Besides, the viability change in test [18] was -0.936%.
For `C[C@@H](CN1CCC(Cc2ccccc2)CC1)[C@@H](O)c1ccc(O)cc1`, the call in test [1], in test [2] and in test [3] was inactive. Further, the Potency result in test [5], in test [7], in test [8], in test [18], in test [11] and in test [12] was “inactive” throughout. Besides, the Potency entry in test [13], in test [14], in test [16] and in test [19] was “inactive” throughout. For the same compound, the Potency in test [17] was 14.1 µM (active). The activation in [9] was 2.75% (inactive). The viability change in test [18] was determined as 8.45%.
For the compound `CN1CCc2cccc3c2C1Cc1ccc(O)c(O)c1-3` (stereo not given), the call in [1], in test [2], in [3] and in test [10] was inactive. Further, the Potency entry in test [5], in test [7], in test [18], in test [11], in test [13] and in test [14] was “inactive” in each case. In addition, the Potency result in test [15] and in [16] was “inactive” in each case. The activation in test [9] is 0.125% (inactive). Besides, in [18], the viability change amounted to 0.0644%.
